Drawing on PubChem BioAssay (NCATS), this text covers Potency and outcome for 18 compounds.

Structures are written as SMILES. Inconclusive results are not listed. Entries that show only a call come without a potency. The source made the active and inactive calls. Calls follow the shape of the full dose curve.
Potency is read from the fitted curve at half-maximal effect.

This test in a line: Cytotoxicity counterscreen for inhibitors of SARS-CoV-2 cell entry (AID 1645845). Also: nearly all actives have a fitted effect of over 50% in size. The settings on record: cell viability (SARS-CoV-2 entry assay cells); series mostly up to 57.1 µM. A digest of the protocol:
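Expi293F/hACE2 cells seeded overnight; cpd pin-transferred in DMSO, 1 h preincubation, + media, 48 h 37 C 5% CO2; ATPLite 1step luminescence; normalized to cells and no cells.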
Turning to `COc1cc(C)c(/C=C/C(C)=C/C=C/C(C)=C/C(=O)O)c(C)c1C`, the Potency result was “inactive”.
Still for that read-out and setting: next, `Cc1cc2c(cc1S(N)(=O)=O)S(=O)(=O)CCC2`: “inactive”.
The same measure, in the same setting: next, `O=C(O)CCCC[C@@H]1SC[C@@H]2NC(=O)N[C@@H]21`: “inactive”; `CCCCCCCCCCCCSCCOCCO`: “inactive”.
Turning to `NC[C@H]1O[C@H](O[C@H]2[C@H](O)[C@@H](O[C@H]3O[C@H](CO)[C@@H](O)[C@H](N)[C@H]3O)[C@H](N)C[C@@H]2N)[C@H](O)[C@@H](O)[C@@H]1O`, the outcome is “inactive [at 5.25 µM]”.
For `CCC(Cc1c(I)cc(I)c(N)c1I)C(=O)O` (stereo not drawn), the Potency result was “inactive”.
Still for that read-out and setting: next, `CC(C)(C(=O)c1cccnc1)c1cccnc1`: “inactive”; `CCCCC(CC)CN1CN(CC(CC)CCCC)CC(C)(N)C1` (stereo not drawn): “inactive”.
Still for that read-out and setting: next, `CCCCC(=O)OCC(=O)[C@H]1[C@H](C)C[C@H]2[C@@H]3C[C@H](F)C4=CC(=O)C=C[C@]4(C)[C@@]3(F)[C@@H](O)C[C@@]21C`: “inactive”; `O=C1O[C@H](CO)[C@@H](O)[C@H](O)[C@H]1O`: “inactive”.
Same read-out and setting: the entry for `CCCc1ccc(OCC(=O)N2CCN(C(=O)COc3ccc(CCC)cc3OC)CC2)c(OC)c1` is “inactive”.
`CNC(=O)c1c(I)c(NC(C)=O)c(I)c(C(=O)O)c1I`: the Potency result is “inactive”.
On the same count and under the same terms, the entry for `COC(=O)c1ccc(O)cc1` is “inactive”; for `CN(C)CCOc1ccc(/C(=C(/CCCl)c2ccccc2)c2ccccc2)cc1` it is “inactive”.
The same measure, in the same setting: next, `CN(C)c1ccc2nc3ccc(=[N+](C)C)cc-3sc2c1`: 7.08 µM (active).
On to `CC(=O)Nc1ccccc1`, for which the Potency result was “inactive”.
Still for that read-out and setting: the entry for `NNC(=O)c1ccncc1` is “inactive”; for `CCC[C@@H]1C[C@@H](C(=O)N[C@@H]([C@H]2O[C@H](SC)[C@H](O)[C@@H](O)[C@H]2O)[C@H](C)Cl)N(C)C1` it is “inactive”.
